Data reported in PubChem BioAssay (EPA / NIEHS).
Inconclusive results are not listed. More than one record can exist for a structure, and the calls need not agree. Activity calls are given as the source filed them. Rule for the calls, unless noted: active = hit-call score of the fitted dose curve at least 0.9, where 1 is the maximum; inconclusive = response in the unintended direction; inactive = score below 0.9.

Assays:
[1] = target: human RAR-related Orphan Receptor gamma (RORg), RORC (gene 6097) (UniProt P51449); test: ATG_RORg_TRANS: Attagene TRANS-FACTORIAL HepG2 Assay for human RAR-related Orphan Receptor gamma (RORg) (AID 2283011);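 for AC50: potency for induction of reporter transcripts above DMSO so activators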
Chain of human RAR-related Orphan Receptor gamma (RORg), RORC (gene 6097) (P51449 whole entry, looked up, the tested form may be a part): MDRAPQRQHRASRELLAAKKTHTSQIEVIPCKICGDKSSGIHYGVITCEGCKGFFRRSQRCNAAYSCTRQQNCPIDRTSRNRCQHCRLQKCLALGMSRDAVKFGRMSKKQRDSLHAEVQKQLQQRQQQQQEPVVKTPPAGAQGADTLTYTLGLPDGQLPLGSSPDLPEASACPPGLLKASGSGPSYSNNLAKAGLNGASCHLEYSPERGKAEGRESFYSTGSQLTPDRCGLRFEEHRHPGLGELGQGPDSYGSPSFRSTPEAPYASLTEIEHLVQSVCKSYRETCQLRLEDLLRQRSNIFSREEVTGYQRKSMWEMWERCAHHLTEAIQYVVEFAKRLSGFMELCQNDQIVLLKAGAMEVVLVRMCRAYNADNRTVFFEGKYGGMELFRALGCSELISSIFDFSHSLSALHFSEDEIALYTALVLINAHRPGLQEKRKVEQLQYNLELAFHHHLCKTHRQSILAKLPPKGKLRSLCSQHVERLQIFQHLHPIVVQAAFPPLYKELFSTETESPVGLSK
How it was run: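 HepG2 cells transiently transfected with GAL4-UAS reporter units and chimeric RORg-Gal4 construct; after 24 h chemical exposure, reporter mRNA measured by RT-PCR with fluorescent capillary electrophoresis, gain of signal fitted against DMSO.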

[2] = target: Retinoic acid receptor RXR-alpha (Homo sapiens) (UniProt P19793); test: ATG_RXRa_TRANS: Attagene TRANS-FACTORIAL HepG2 Assay for human Retinoid X Receptor alpha (RXRa) (AID 2283012)
Chain of Retinoic acid receptor RXR-alpha (Homo sapiens) (P19793 whole entry, looked up, the tested form may be a part): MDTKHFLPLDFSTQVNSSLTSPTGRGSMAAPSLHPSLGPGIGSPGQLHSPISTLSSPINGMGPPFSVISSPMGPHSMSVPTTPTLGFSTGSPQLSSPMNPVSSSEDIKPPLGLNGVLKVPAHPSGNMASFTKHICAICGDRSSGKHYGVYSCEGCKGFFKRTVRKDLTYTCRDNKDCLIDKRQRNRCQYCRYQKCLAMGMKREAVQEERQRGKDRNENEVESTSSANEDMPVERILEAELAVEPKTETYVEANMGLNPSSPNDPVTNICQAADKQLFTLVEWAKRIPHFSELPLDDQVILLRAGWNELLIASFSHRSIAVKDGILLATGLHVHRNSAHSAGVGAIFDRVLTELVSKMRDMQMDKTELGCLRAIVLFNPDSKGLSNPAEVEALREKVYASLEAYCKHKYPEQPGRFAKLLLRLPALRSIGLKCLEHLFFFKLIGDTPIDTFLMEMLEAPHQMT
How it was run: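 Transient transfection of human HepG2 with multiple GAL4-UAS reporter constructs; 24 h compound exposure; total RNA isolated, reverse-transcribed, PCR-amplified, 6-FAM labelled, HpaI-cut, resolved by capillary electrophoresis. Positive-direction fit versus DMSO.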

[3] = target: human Retinoid X Receptor beta (RXRb), RXRB (gene 6257) (UniProt P28702); test: ATG_RXRb_TRANS: Attagene TRANS-FACTORIAL HepG2 Assay for human Retinoid X Receptor beta (RXRb) (AID 2283013)
Chain of human Retinoid X Receptor beta (RXRb), RXRB (gene 6257) (P28702 whole entry, looked up, the tested form may be a part): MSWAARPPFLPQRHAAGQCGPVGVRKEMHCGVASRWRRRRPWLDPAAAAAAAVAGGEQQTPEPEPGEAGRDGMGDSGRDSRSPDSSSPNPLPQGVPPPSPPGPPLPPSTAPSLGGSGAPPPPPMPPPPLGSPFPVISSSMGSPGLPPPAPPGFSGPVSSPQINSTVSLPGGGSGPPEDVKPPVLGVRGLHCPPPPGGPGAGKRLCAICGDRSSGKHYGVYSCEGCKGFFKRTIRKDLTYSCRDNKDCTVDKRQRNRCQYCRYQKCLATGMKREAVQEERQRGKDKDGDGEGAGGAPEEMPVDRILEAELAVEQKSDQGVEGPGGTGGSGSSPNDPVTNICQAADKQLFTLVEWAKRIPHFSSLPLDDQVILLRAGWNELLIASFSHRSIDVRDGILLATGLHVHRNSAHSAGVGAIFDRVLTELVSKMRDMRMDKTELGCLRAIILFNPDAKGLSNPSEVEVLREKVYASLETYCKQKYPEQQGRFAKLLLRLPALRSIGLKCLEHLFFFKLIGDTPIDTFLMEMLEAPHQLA
How it was run: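 Transfect HepG2 with GAL4-UAS multi-reporter constructs (chimeric NR-Gal4, TRANS format); dose compound 24 h; isolate RNA, RT-PCR, FAM primer extension, HpaI digest; quantify by capillary electrophoresis; positive direction vs DMSO.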

[4] = target: human Thyroid Receptor alpha (THRa1), THRA (gene 7067) (UniProt P10827); test: ATG_THRa1_TRANS: Attagene TRANS-FACTORIAL HepG2 Assay for human Thyroid Receptor alpha (THRa1) (AID 2283014)
Chain of human Thyroid Receptor alpha (THRa1), THRA (gene 7067) (P10827 whole entry, looked up, the tested form may be a part): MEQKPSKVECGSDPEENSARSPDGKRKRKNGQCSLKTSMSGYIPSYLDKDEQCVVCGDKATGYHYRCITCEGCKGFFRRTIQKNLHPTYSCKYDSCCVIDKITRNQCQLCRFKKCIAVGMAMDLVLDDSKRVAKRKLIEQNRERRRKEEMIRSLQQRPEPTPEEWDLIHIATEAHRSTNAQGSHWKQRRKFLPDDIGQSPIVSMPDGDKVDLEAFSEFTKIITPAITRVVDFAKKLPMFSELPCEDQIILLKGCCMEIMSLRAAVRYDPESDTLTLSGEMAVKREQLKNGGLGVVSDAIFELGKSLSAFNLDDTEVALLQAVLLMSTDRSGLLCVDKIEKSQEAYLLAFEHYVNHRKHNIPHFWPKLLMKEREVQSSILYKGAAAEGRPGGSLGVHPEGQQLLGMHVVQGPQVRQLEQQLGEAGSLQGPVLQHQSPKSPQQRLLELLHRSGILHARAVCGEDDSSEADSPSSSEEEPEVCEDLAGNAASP
How it was run: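 HepG2 cells transiently transfected with chimeric NR-Gal4 and GAL4-UAS reporter units, dosed 24 h. Reporter mRNA quantified by RT-PCR, fluorescent labeling, HpaI digestion and capillary electrophoresis; gain-of-signal fit versus DMSO.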

[5] = read-out: E-selectin (Homo sapiens) (UniProt P16581); test: BSK_3C_Eselectin: BioMAP Diversity Plus: 3C Assay for Eselectin Biomarker Activity (AID 2283015; active = hit-call score of the fitted dose curve at least 0.9, where 1 is the maximum; inactive = score below 0.9); settings: primary human endothelial cells (HUVEC); actives raise or lower the signal
How it was run: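 Primary human umbilical vein endothelial cells (3C system), read 24 h after compound addition; E-selectin measured by ELISA. Bidirectional curve fitting against DMSO baseline; cytotoxicity by parallel SRB total-protein staining.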

[6] = read-out: Interleukin-1 alpha (IL1a), IL1A (gene 3552); test: BSK_BE3C_IL1a: BioMAP Diversity Plus: BE3C Assay for Interleukin-1 alpha (IL1a) Biomarker Activity (AID 2283016; active = hit-call score of the fitted dose curve at least 0.9, where 1 is the maximum; inactive = score below 0.9); settings: primary human bronchial epithelial cells; actives raise or lower the signal
How it was run: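 BE3C primary human bronchial epithelium; cpd 24 h; IL-1a by ELISA; bidirectional fit vs DMSO; parallel SRB (0.1% SRB, 10% TCA fix, 560 nm) for cytotoxicity.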

[7] = read-out: Monocyte Chemoattractant Protein-1 (MCP1), CCL2 (gene 6347); test: BSK_3C_MCP1: BioMAP Diversity Plus: 3C Assay for Monocyte Chemoattractant Protein-1 (MCP1) Biomarker Activity (AID 2283017; active = hit-call score of the fitted dose curve at least 0.9, where 1 is the maximum; inactive = score below 0.9); settings: primary human endothelial cells (HUVEC); actives raise or lower the signal
How it was run: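 Human umbilical vein endothelial cells (3C system) exposed to chemicals for 24 h; MCP-1 quantified by ELISA against the DMSO baseline with bidirectional fitting, and parallel SRB staining used to assess cytotoxicity.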

[8] = read-out: Monocyte Chemoattractant Protein-1 (MCP1), CCL2 (gene 6347); test: BSK_4H_MCP1: BioMAP Diversity Plus: 4H Assay for Monocyte Chemoattractant Protein-1 (MCP1) Biomarker Activity (AID 2283018; active = hit-call score of the fitted dose curve at least 0.9, where 1 is the maximum; inactive = score below 0.9); settings: primary human endothelial cells (HUVEC); actives raise or lower the signal
How it was run: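 ELISA read-out of MCP-1 from human vascular endothelial primary cells taken at 24 hours after compound exposure. Activity was fitted in both directions relative to DMSO, which served as negative control.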

[9] = target: human RAR-related Orphan Receptor beta (RORb), RORB (gene 6096) (UniProt Q92753); test: ATG_RORb_TRANS: Attagene TRANS-FACTORIAL HepG2 Assay for human RAR-related Orphan Receptor beta (RORb) (AID 2283010)
Chain of human RAR-related Orphan Receptor beta (RORb), RORB (gene 6096) (Q92753 whole entry, looked up, the tested form may be a part): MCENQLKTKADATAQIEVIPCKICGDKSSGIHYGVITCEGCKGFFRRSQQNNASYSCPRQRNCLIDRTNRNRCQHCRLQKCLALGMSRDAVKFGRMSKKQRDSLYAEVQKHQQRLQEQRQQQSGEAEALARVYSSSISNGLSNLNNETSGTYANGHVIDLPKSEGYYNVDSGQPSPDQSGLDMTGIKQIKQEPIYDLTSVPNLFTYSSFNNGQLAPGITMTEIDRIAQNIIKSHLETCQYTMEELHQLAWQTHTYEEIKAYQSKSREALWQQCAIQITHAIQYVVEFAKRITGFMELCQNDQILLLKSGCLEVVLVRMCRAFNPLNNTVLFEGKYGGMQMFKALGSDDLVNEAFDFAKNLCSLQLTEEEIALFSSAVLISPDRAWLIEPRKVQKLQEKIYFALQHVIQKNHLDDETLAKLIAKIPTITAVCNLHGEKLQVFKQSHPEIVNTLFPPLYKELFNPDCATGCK
How it was run: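 Readout is reporter-gene mRNA induction, detected as fluorescence after RT-PCR and capillary electrophoresis, fitted for gain of signal against DMSO controls. Transiently transfected HepG2 liver cells carrying GAL4-UAS reporter constructs were treated for 24 hours.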

[10] = read-out: Human Leukocyte Antigen - DR isotype (HLADR), HLA-DRA (gene 3122); test: BSK_3C_HLADR: BioMAP Diversity Plus: 3C Assay for Human Leukocyte Antigen - DR isotype (HLADR) Biomarker Activity (AID 2283019; active = hit-call score of the fitted dose curve at least 0.9, where 1 is the maximum; inactive = score below 0.9); settings: primary human endothelial cells (HUVEC); actives raise or lower the signal
How it was run: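 HUVEC monoculture, HLA-DR measured by ELISA 24 h after chemical dosing. Fitted bidirectionally against DMSO baseline; parallel SRB staining assessed cytotoxicity, with 3C proliferation read by SRB at 48 h.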

Measured: AC50

Chain of E-selectin (Homo sapiens) (P16581 whole entry, looked up): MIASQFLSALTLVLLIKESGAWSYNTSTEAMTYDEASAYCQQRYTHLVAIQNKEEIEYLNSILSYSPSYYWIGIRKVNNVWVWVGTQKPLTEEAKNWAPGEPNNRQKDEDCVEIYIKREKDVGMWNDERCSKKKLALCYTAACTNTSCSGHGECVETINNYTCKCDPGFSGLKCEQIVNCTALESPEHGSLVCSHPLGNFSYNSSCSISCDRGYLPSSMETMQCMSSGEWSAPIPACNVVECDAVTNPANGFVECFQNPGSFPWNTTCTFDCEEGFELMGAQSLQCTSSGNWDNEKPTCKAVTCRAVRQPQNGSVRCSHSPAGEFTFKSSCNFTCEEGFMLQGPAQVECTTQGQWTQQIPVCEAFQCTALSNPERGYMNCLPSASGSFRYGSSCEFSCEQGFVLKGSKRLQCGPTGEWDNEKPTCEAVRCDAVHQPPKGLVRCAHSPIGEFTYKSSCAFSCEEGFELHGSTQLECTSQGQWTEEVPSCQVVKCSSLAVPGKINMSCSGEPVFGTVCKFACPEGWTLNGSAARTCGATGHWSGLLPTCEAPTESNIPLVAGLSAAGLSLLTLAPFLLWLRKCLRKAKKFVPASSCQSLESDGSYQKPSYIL

C=C(C)CCCC
inactive: [1] | [2] | [3] | [4]

O=C(Cl)C(F)(F)C(F)(F)C(F)(F)C(F)(F)C(F)(F)C(F)(F)C(F)(F)F
active: [3] 34.6 µM
not listed: [9] | [10]
inactive: all other assays above

CC(=O)CCC(C)C
inactive: [1]

CO[Si](CCCOCC1CO1)(OC)OC (stereo not given)
inactive: [1] | [2] | [3]

CCc1cccc(C)c1N(C(=O)C(=O)O)C(C)COC (stereo not given)
inactive: [1] | [2] | [3]

CCCC(=O)OCC(COC(=O)CCC)OC(=O)CCC
inactive: [1]

CCC(C)CO (stereo not given)
inactive: [9] | [4]

Cc1ccc(O)cn1
inactive: [1] | [2]

CCCCCCCC/C=C\CCCCCCCC(=O)N(C)CC(=O)O
inactive: [1] | [2] | [3] | [4]

CC(=O)c1ccccc1N
inactive: [9] | [1] | [2] | [3] | [4]

O=S(=O)(O)c1ccc(Cl)cc1
inactive: [9]

Cc1cc(C)c(O)c(C(C)(C)C)c1
active: [3] 28.9 µM | [5] 28.9 µM | [6] 32.6 µM | [7] 29 µM | [8] 30.7 µM
inactive: [9] | [1] | [2] | [4]

Cc1cc(O)c(C(C)(C)C)cc1C(C)(C)C
inactive: [1] | [4]
active: [2] 7.4 µM | [3] 2.58 µM | [5] 3.91 µM | [6] 4.77 µM | [7] 4.59 µM | [8] 3.83 µM | [10] 3.17 µM

C=CCOC(=O)CC(C)C
inactive: [1]

O=C1C=CC(=O)N1c1ccc(Cc2ccc(N3C(=O)C=CC3=O)cc2)cc1
inactive: [1] | [2] | [3] | [4]
active: [6] 3.26 µM | [7] 8.09 µM | [8] 7.61 µM

C[C@]12CC[C@H]3C(=CCc4cc(O)ccc43)[C@@H]1CCC2=O
inactive: [9] | [2] | [4] | [6] | [7] | [8]

CN1CN(C)CN(C)C1
inactive: [1] | [2]

CCOC(OCC)OCC
inactive: [9] | [1] | [2]

NS(=O)(=O)C(F)(F)C(F)(F)C(F)(F)C(F)(F)C(F)(F)C(F)(F)F
inactive: [9] | [4] | [5] | [6] | [7] | [8]
active: [6] 31.6 µM

CCN=c1cc2oc3cc(NCC)c(C)cc3c(-c3ccccc3C(=O)OCC)c-2cc1C
inactive: [1] | [2] | [3] | [4]

CCOC(=O)C1CC(=O)C(=C(O)C2CC2)C(=O)C1 (stereo not given)
inactive: [9]

CCCCCC/C=C/CCCCCCCC(=O)O
active: [2] 100 µM
inactive: [1]

CCCCCCCCn1sc(Cl)c(Cl)c1=O
inactive: [1]

CC(O)C#CC(C)O (stereo not given)
active: [1] 136 µM
inactive: [2] | [3] | [4]

Cc1ccc2c(c1)OCC(=O)CO2
inactive: [1]

O=C(O)C(F)(F)C(F)(F)C(F)(F)C(F)(F)C(F)(F)C(F)(F)C(F)F
not listed: [9] | [10]
inactive: all other assays above

CSc1ccc(O)cc1C
inactive: [1] | [2] | [3] | [4]

COC(=O)c1ccc(C=O)cc1
inactive: [9] | [1]

CCc1ccc(C)nc1
inactive: [1]

O=c1cccc[nH]1
inactive: [1] | [2] | [3]

COCCOCCC[Si](C)(O[Si](C)(C)C)O[Si](C)(C)C
active: [3] 33.4 µM
inactive: [1] | [2] | [4]

CCC/C=C/CO
inactive: [9] | [2] | [3]

C[Si](C)O[Si](C)C
inactive: [1]

N#Cc1ccccc1O
inactive: [9] | [1] | [2] | [3]

O=C(c1ccccc1)c1ccc(O)cc1O
active: [3] 35 µM
not listed: [2] | [5]
inactive: all other assays above

O=S(=O)(O)CCC(F)(F)C(F)(F)C(F)(F)C(F)(F)C(F)(F)C(F)(F)C(F)(F)C(F)(F)F
inactive: [1] | [2] | [6] | [7] | [8] | [10]

Nc1c(Br)cc([N+](=O)[O-])cc1Br
inactive: [1] | [2] | [4]

CC(=O)C=O
inactive: [1] | [2] | [4]

CN(C)C(C)(C)CO
inactive: [1] | [2] | [4]

CC(C)CCCC(C)CCO (stereo not given)
active: [6] 30.6 µM | [7] 30.2 µM | [8] 35.3 µM
inactive: [1] | [3]

O=S(=O)(OCC(F)(F)F)C(F)(F)C(F)(F)C(F)(F)C(F)(F)F
not listed: [4] | [5] | [9]
inactive: all other assays above

CC1CCCCC1
inactive: [1] | [3] | [4]

CC(C)(C)C(=O)C1C(=O)c2ccccc2C1=O
inactive: [1] | [3] | [4]
